Source: PubChem BioAssay (National Center for Advancing Translational Sciences (NCATS))
Shiga toxin inh – A qHTS for Small Molecule Inhibitors of Shiga Toxin. Vero cells, Shiga toxin protein synthesis inhibition reporter. inhibition, % at 38.7 µM. 9.2% of 290,000 active. AID 2315, 2010; in the data active means inhibition mostly above about 28%, no sharp cut-off; inactive means mostly below about 43%; further: 0% is about no effect
Giardia FBPA inh – qHTS Assay for Inhibitors of Fructose-1,6-bisphosphate Aldolase from Giardia Lamblia. purified Giardia FBPA. 0.71% of 290,000 active. Potency, µM (highest dose often 59.6 µM), for inactives: at the highest dose activity, negative = inhibition, most hits filed as inhibitors. A8B2U2; further: potency means the concentration at half of the fitted maximal effect; on the % scale 0 is the no-effect control and ±100 the full control effect; nearly all actives have a fitted effect of over 55% in size
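Giardia FBPA (40 nM reagent) was preincubated 10 min at RT with compound (up to 57.5 uM final), then substrate plus GAPDH/TPI/NAD/arsenate coupling system with diaphorase/resazurin was added; resorufin fluorescence (525/598 nm) was read after 20 min.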
LmPK inhibitor – qHTS Assay for Inhibitors of Leishmania Mexicana Pyruvate Kinase (LmPK). 0.37% of 290,000 active. Q27686. Potency, µM (top dose mostly 57.5 µM), for inactives: at the highest dose activity change, negative = inhibition, most hits filed as inhibitors. purified LmPK, Kinase-Glo ATP luminescence, 1 h; further: potency means the concentration at half of the fitted maximal effect; on the % scale 0 is the no-effect control and ±100 the full control effect
Target sequence (Q27686 whole entry, looked up): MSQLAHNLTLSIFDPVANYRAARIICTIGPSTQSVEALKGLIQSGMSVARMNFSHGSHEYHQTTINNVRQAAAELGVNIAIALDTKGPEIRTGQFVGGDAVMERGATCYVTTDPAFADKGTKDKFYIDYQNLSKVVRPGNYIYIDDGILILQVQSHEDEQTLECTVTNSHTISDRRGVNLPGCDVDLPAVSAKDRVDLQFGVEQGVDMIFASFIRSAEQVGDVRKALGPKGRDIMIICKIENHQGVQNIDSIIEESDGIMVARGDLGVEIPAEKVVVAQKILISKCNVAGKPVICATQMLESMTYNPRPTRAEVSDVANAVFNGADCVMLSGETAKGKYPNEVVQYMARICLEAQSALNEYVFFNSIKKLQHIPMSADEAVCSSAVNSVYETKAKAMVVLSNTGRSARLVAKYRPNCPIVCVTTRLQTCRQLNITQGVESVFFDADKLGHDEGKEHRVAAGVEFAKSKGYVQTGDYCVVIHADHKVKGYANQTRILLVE
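In 50 mM imidazole pH 7.2 with 7 mM MgCl2, LmPK (0.1 nM) turned over PEP (0.5 mM) and ADP (0.1 mM) for 1 h at room temperature. Luciferase read-out of ATP.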
Sm TGR inh – qHTS Assay for the Inhibitors of Schistosoma Mansoni Peroxiredoxins; Schistosoma mansoni thioredoxin glutathione reductase (TGR), Q962Y6; purified TGR, DTNB reduction, TNB absorbance 405 nm; Potency, µM (series often up to 114 µM), for inactives: at the highest dose activity change, negative = inhibition, most hits filed as inhibitors; 3% of 360,000 active; further: potency means the concentration at half of the fitted maximal effect; on the % scale 0 is the no-effect control and ±100 the full control effect; nearly all actives have a fitted effect of over 60% in size
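TGR 20 nM + NADPH 100 uM (dispensed conc.), cpd preinc 15 min RT; start with NADPH (500 uM addition) then DTNB (15 mM addition). Kinetic TNB absorbance, 405 nm filter. Four-parameter Hill fit across titration.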
Cycloheximide cs – Cycloheximide Counterscreen for Small Molecule Inhibitors of Shiga Toxin; cell reporter, cycloheximide protein synthesis inhibition counterscreen; max response, %; 12% of 300,000 active; in the data active means max response mostly above about 13%, no sharp cut-off; inactive means mostly below about 14%; further: read at 38.3 µM for the half of the compounds with a filed dose; 0% is about no effect
TbPYK inhibitor – qHTS of Trypanosoma Brucei Inhibitors; TbPYK enzyme, Kinase-Glo Plus ATP luminescence, 45 min; Potency, µM (doses to about 76.8 µM), inactives show top-dose activity, negative = inhibition, usual class: inhibitors; 0.12% of 410,000 active; AID 624173, 2012; further: potency means the concentration at half of the fitted maximal effect; on the % scale 0 is the no-effect control and ±100 the full control effect; nearly all actives have a fitted effect of over 50% in size
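Readout: single end-point luminescence (Kinase-Glo Plus, 10 min). Reaction conditions were TbPYK/substrate plus 130 uM ADP, 45 min at RT, pH 7.2 TEA buffer. No-enzyme wells served as controls, and data were normalized before concentration-response fitting.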
Starred values were filed as active, the others as inactive; ? = inconclusive; . = no result given; ! = not confirmed by another sample; [ ] = remark or other dose. The sample as a whole holds a higher share of hits than the screen did. Unless noted, the call rests on the fitted dose curve; in most records, active means well fitted curve in the direction sought with a large enough effect; inconclusive means small, poorly fitted or top-dose-only effect, or another doubt; inactive means no such curve, though single readings can be large; an effect the other way counts as inactive or inconclusive.

SMILES	Shiga toxin inh	Giardia FBPA inh	LmPK inhibitor	Sm TGR inh	Cycloheximide cs	TbPYK inhibitor
COc1ccc(N2C(=O)CC(N3CCCCC3)C2=O)cc1 (stereo not drawn)	5.8	6.4%	3.7%	31.6µM*	8.6	-3.3%
Cc1ccc(C)c(S(=O)(=O)n2nc(C)c(S(=O)(=O)N3CCCCCC3)c2C)c1	.	.	.	5.7%	.	1.0%
O=C(NN/C(=N/S(=O)(=O)c1ccc(Cl)cc1)c1ccccc1)c1cccc(Cl)c1	81.4*	-10.0%	-4.3%	2.9%	30.9*	0.0%
CN(Cc1ccc(F)cc1)C(=O)CCc1nnc(-c2ccccc2)o1	107.6*	2.1%	8.7%	-2.4%	46.8*	1.3%
CCOc1ccc(-c2nc(C#N)c(NCCCOC)o2)cc1	.	.	.	8.5%	.	0.7%
O=C(Nc1nc2cc3c(cc2s1)OCCO3)c1ccc(N2C(=O)CCC2=O)cc1	50.4*	6.3%	0.5%	-8.8%	31.3*	1.5%
CCCCn1nnc(NC(=O)c2ccc(-c3cccc([N+](=O)[O-])c3)o2)n1	20.0	-1.0%	0.7%	.	15.9	.
CCOC(=O)c1c(C)nc(C)c2c(=O)oc3ccccc3c12	92.6*	4.6%	-12.3%	-2.2%	33.4*	-0.1%
COc1ccc(-c2nc(CS(=O)CC(=O)NCc3ccc(F)cc3)c(C)o2)cc1OC (stereo not drawn)	.	.	.	?	.	-1.1%
O=C(Nc1ccc(-c2nc3cc(Cl)ccc3o2)cc1)c1cc(Br)ccc1Cl	.	.	.	4.4%	.	-4.4%
Cc1nc(NC(=O)Nc2ccc(Cl)cc2)sc1C	40.5*	3.4%	-9.3%	-9.8%	26.6*	4.5%
COc1cc(/C=C/C(=O)c2ccccc2O)cc(OC)c1OC	-12.6	-4.3%	-0.7%	?	13.5	-3.6%
CN(Cc1nc2c(s1)CCCC2)C(=O)CCc1nnc(-c2ccccc2)o1	60.6*	2.9%	-0.7%	?	22.6*	-1.4%
COc1ccc(OC)c(C2Nc3ccccc3NC3=C2C(=O)CC(C)(C)C3)c1 (stereo not drawn)	33.2	-7.2%	-2.3%	-7.7%	19.4*	-7.1%
O=C(/C=C/c1ccc(S(=O)(=O)NCc2ccco2)cc1)NCc1cccc(Cl)c1	46.0*	-1.5%	-1.4%	-14.6%	28.9*	7.7%
CSCC[C@@H]1NC(=O)C/C=C\[C@@H](C)COC(=O)[C@H](C)COC1=O	.	0.6%[12.9 µM]	.	.	.	.
Cc1ccc(-c2noc(CN(C3CCCCC3)S(=O)(=O)c3ccc(Cl)cc3)n2)cc1	.	.	.	2.8%	.	2.3%
CCC(=O)Nc1ccccc1C(=O)OCC(=O)c1ccc2ccccc2c1	12.0	-8.2%	11.0%	4.0%	11.0	-11.5%
COc1ccc(C(=O)O/N=C(\N)c2ccc(OC)c(OC)c2)cc1	159.9*	-9.4%	1.6%	-2.2%	26.9*	-16.3%
Cc1cc(-c2c(C)[nH]n(-c3ccc(Cl)cc3)c2=O)n[nH]1	29.5	-19.4%	-4.8%	5.3%	26.6*	-5.3%
c1ccc(-c2nc3ccccc3[nH]2)nc1	117.0*	1.7%	?	0.9%	72.2*	-10.5%
O=C(/C=C/c1ccc2ccccc2n1)c1cc(Cl)ccc1O	65.7*	-12.7%	3.7%	25.1µM*	39.1*	-3.7%
Cc1cc(C(=O)Nc2ccccc2C(F)(F)F)no1	16.8	0.2%	1.9%	-20.0%	11.1	-9.8%
c1cncc(-c2nc3ccccc3o2)c1	39.5	-2.5%	-14.5%	-2.9%	20.9*	-6.8%
O=C(Nc1nc2cc3c(cc2s1)OCO3)c1ccco1	85.8*	14.8%	15.8µM*	-18.2%	49.4*	-10.1%
SMILES	Shiga toxin inh	Giardia FBPA inh	LmPK inhibitor	Sm TGR inh	Cycloheximide cs	TbPYK inhibitor
c1ccc(CN2CCN(c3cnc4ccccc4n3)CC2)cc1	131.2*	-2.3%	3.5%	6.7%	51.8*	-4.3%
O=C(O)c1ccc(NS(=O)(=O)c2ccc3c(c2)C2C=CCC2C(c2ccccc2F)N3)cc1 (stereo not drawn)	-2.6	-21.3%	4.3%	28.2µM*	-2.0	?
CC(=O)NC(c1cccc(F)c1)c1nc(-c2ccc(N(C)C)cc2)cs1 (stereo not drawn)	.	.	.	.	.	-1.5%
CCOc1ccc(NC(=O)CC2C(=O)N(c3ccc(C)cc3)C(=O)N2Cc2ccc(OC)cc2)cc1 (stereo not drawn)	.	.	.	-4.4%	.	-0.4%
CCc1ccc(NC(=O)CCc2ccc(C)o2)cc1	.	1.2%	4.5%	62.7%	37.1*	-6.6%
COc1ccc(-n2c(-c3ccc(Br)cc3)n[nH]c2=S)cc1	.	21.6%	10µM*	-5.0%	-2.4	?
O=C(CSc1nc(-c2ccccc2)cc(C(F)(F)F)n1)NCc1ccco1	-1.3	2.3%	4.0%	22.4%	-2.3	-8.8%
Cn1nnnc1SCCNCc1ccccc1OCc1ccc(Cl)cc1Cl	5.6	.	.	9.3%	-2.9	9.8%
COc1ccc(Nc2ncnc3c2c(C)c(C)n3CCCN(C)C)cc1	69.5*	0.1%	3.5%	5.6%	47.0*	-5.4%
O=C1c2ccccc2-n2c1nc1ccccc1c2=O	52.3*!	?	-10.5%	6.7%	31.8	9.2%
C/C(=N\Nc1cc(Cl)nc(C)n1)c1ccccc1	45.8*	-23.3%	4.3%	0.2%	28.5*	0.6%
Cn1c(NC(=O)/C=C/c2ccc(Cl)c(Cl)c2)cc(=O)n(C)c1=O	2.1	0.8%	0.3%	-5.8%	10.4	5.1%
COc1ccc(NC(c2ccccc2)P(=O)(Oc2ccccc2)Oc2ccccc2)cc1 (stereo not drawn)	-2.6	-8.2%	4.7%	-1.0%	10.6*	-5.7%
Cc1ccc(C)c(OCc2nc3ccccc3[nH]2)c1	88.2*	-4.5%	0.5%	?	42.9*	-7.6%
CCC[C@@H]1C[C@@]1(CCC)C(NC(=O)c1ccccc1)c1cccc(Cl)c1 (stereo partly drawn)	.	4.6%	.	.	.	.
COc1cccc(N2CCN(C(=O)c3ccc(CSc4nc5ccncc5[nH]4)cc3)CC2)c1	-7.7	-28.6%	0.7%	-14.4%	-2.2	26.1%
CCCCOc1ccc(C(=O)Nc2ccc3c(c2)CCCN3S(=O)(=O)c2ccc(C)cc2)cc1	.	.	.	-2.8%	.	0.4%
CCSc1nnc(NC(=O)C(C(F)(F)F)C(F)(F)F)s1	-4.2	1.1%	1.3%	39.8µM*	-4.2	2.3%
CCN(CC)S(=O)(=O)c1ccc2c(c1)NC(=O)C1CCCN21 (stereo not drawn)	-8.5	4.4%	0.6%	?	-2.5	2.3%
COc1ccc(C(=O)O/N=C(\N)c2ccc(OC)c(OC)c2)c(OC)c1	92.7*	-1.0%	-1.9%	-2.2%	48.4*	-9.7%
Cc1ccc(C2c3c(oc4ccccc4c3=O)C(=O)N2c2ccc(C)cn2)cc1 (stereo not drawn)	.	.	.	0.3%	.	0.0%
COc1ccccc1Oc1ccc(NC(=O)c2ccccc2C)cc1	61.7	-5.9%	2.7%	-0.1%	15.2	2.8%
O=C(/C=C/c1ccccc1)NCCSCc1ccc(Cl)cc1	-17.1	5.3%	-1.1%	3.0%	0.2	-5.2%
